Calls of active or inactive are those of the source. Unless noted, how the calls were made is not given here.
How the values were obtained:
[1] = resazurin metabolic signal in HepG2 cells – cell-based, resazurin fluorescence, 24 h, PK04 Diversity Set, profiling panel (AID 1172); conditions: HepG2 viability, higher = more signal
[2] = budding yeast growth changes without added modifier – OD600, strain BY4716, 24 h, basal condition, primary screen (AID 1173); conditions: S. cerevisiae BY4716 growth, OD600, 24 h; higher = more signal, called active from +8 up or from −8 down
[3] = viability profiling in MM1S myeloma cells – cell-based, resazurin fluorescence, basal, 24 h, PK04 Diversity Set, profiling panel (AID 1174); conditions: higher = more signal, called active from +8 up or from −8 down;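 further: MM1S multiple myeloma cell line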
[4] = target: Dihydroorotate dehydrogenase (quinone), mitochondrial (Plasmodium falciparum (isolate 3D7)) (UniProt Q08210); assay: inhibition of P. falciparum DHODH – biochemical, C-terminal His tag, absorbance 600 nm, primary screen (AID 1175); conditions: PfDHODH enzyme, DCIP absorbance 600 nm; higher = more signal, called active from +8 up or from −8 down;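 further: recombinant parasite enzyme with a five histidine tag at its C terminus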
[5] = inhibition of PAO1 biofilm formation – strain PAO1, LB-PBS medium, absorbance 600 nm, primary screen (AID 1176); conditions: P. aeruginosa PAO1 growth/biofilm, A600, 12 h; higher = more signal
[6] = growth modulation of vineyard yeast isolate – strain RM11-1a, OD600, basal, 24 h, primary screen (AID 1177);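 further: cultures grown under basal conditions with no added stressor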; conditions: S. cerevisiae RM11-1a growth, OD600, 24 h; higher = more signal, called active from +8 up or from −8 down
[7] = growth of efflux-deficient E. coli DRC39 – strain DRC39, OD650, 24 h, E. coli filamentation inducers, primary screen (AID 1178);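 further: growth measured as culture turbidity by optical density at 650 nm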; conditions: E. coli DRC39 acrAB, higher = more signal, called active from +8 up or from −8 down
[8] = growth of efflux-deficient E. coli DRC39 – strain DRC39, OD650, 48 h, E. coli filamentation inducers, primary screen (AID 1179);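 further: screen aims at cell division blockers that make cells filament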; conditions: E. coli DRC39 delta-acrAB growth, higher = more signal, called active from +8 up or from −8 down
[9] = viability profiling in RPMI8226 myeloma cells – cell-based, resazurin fluorescence, basal, 24 h, PK04 Diversity Set, profiling panel (AID 1180); conditions: higher = more signal;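 further: RPMI8826 multiple myeloma cell line at 5000 cells per well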
[10] = target: E3 ubiquitin-protein ligase XIAP (Homo sapiens) (UniProt P98170); assay: small molecules binding XIAP protein – biophysical, small-molecule microarray, fluorescence 635 nm, primary screen (AID 1181); conditions: higher = more signal;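 further: score merges 667 nm emission and signal to noise over triplicate slides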
[11] = system: XIP peptide (Xip251-270) binding; assay: XIP fragment 251-270 binding compounds – biochemical, small-molecule microarray, fluorescence 635/667 nm, 0.1 µg/mL protein, primary screen (AID 1182); conditions: fluorescent protein binding, 635 nm, higher = more signal, called active from +8 up or from −8 down
XIP peptide (Xip251-270) = assay: compounds binding XIP fragment 251-270 – biochemical, small-molecule microarray, fluorescence 635/667 nm, 0.5 µg/mL protein, primary screen (AID 1183); conditions: fluorescence 635 nm, higher = more signal
[12] = blood-stage malaria parasite viability loss – strain 3D7, DAPI fluorescence, 100 nL, primary screen (AID 1184);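 further: parasites grown inside human red blood cells in medium with human serum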; conditions: P. falciparum 3D7 growth, 3 d, higher = more signal
[13] = target: Homeobox protein Hox-A13 (Mus musculus) (UniProt Q62424); assay: disruptors of Hoxa13 oligonucleotide interaction – biochemical, fluorescence polarization, labeled oligonucleotide, primary screen (AID 1185); conditions: Hoxa13:DNA binding, 15 min, higher = more signal, called active from +8 up or from −8 down
[14] = blockers of DNA damage checkpoint Chk1 activation – imaging, HeLa, hydroxyurea, phospho-Chk1 antibody, percent positive cells, primary screen (AID 1186); conditions: hydroxyurea-induced phospho-Chk1 immunofluorescence imaging, higher = more signal
[15] = blockers of DNA damage checkpoint Chk1 activation – imaging, HeLa, hydroxyurea, phospho-Chk1 nuclear intensity, primary screen (AID 1187); conditions: hydroxyurea-induced phospho-Chk1 immunofluorescence imaging, higher = more signal

Chain of Dihydroorotate dehydrogenase (quinone), mitochondrial (Plasmodium falciparum (isolate 3D7)) (Q08210 whole entry, looked up): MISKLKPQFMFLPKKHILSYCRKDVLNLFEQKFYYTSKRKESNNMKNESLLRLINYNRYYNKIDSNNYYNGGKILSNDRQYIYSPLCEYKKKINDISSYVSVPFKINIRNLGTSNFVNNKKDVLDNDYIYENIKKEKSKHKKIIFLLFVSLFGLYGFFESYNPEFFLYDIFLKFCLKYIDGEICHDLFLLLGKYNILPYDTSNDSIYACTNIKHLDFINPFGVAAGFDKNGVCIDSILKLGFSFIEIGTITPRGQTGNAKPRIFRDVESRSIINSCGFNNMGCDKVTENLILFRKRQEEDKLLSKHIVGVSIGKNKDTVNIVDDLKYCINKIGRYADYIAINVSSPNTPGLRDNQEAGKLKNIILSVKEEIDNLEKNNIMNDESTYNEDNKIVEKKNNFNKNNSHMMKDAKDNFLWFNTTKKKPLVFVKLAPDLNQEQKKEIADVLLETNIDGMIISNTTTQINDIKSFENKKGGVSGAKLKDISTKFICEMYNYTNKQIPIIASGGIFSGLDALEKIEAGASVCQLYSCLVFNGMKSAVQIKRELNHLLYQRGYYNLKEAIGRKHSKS
Chain of Homeobox protein Hox-A13 (Mus musculus) (Q62424 whole entry, looked up): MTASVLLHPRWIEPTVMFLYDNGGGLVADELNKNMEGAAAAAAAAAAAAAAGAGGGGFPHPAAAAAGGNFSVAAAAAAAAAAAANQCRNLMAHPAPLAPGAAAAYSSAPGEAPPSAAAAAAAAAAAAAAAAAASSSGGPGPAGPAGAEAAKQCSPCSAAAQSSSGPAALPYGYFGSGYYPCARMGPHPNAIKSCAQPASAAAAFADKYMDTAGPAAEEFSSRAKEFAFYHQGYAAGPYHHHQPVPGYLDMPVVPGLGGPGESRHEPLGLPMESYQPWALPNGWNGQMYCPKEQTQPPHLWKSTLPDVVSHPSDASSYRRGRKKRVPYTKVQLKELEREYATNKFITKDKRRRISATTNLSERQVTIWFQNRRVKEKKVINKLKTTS
Chain of E3 ubiquitin-protein ligase XIAP (Homo sapiens) (P98170 whole entry, looked up, the tested form may be a part): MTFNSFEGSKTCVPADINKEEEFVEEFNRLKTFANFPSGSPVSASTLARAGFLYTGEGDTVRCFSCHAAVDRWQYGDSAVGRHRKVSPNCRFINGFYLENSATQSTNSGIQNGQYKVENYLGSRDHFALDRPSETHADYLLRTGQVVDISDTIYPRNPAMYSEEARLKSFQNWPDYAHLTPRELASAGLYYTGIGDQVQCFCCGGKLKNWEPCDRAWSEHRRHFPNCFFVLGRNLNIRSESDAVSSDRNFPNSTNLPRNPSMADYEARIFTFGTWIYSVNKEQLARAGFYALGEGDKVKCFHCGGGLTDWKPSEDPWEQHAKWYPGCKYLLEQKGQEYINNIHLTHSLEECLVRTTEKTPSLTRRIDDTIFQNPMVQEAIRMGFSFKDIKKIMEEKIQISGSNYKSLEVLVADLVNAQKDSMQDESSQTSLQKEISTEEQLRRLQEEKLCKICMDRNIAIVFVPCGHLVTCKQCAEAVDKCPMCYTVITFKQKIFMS

SMILES	z-score [1]	z-score [2]	z-score [3]	composite z-score [4]	z-score [5]	z-score [6]	z-score [7]	z-score [8]	z-score [9]	composite z-score [10]	composite z-score [11]	composite z-score (XIP peptide (Xip251-270))	z-score [12]	z-score [13]	z-score [14]	z-score [15]
COC(=O)[C@@]1(CCS(=O)(=O)c2ccccc2)N=C(c2ccc(OCCCO)cc2)O[C@H]1c1ccccc1N=[N+]=[N-]	-0.705	0.905 (inactive)	-2.87 (inactive)	-0.279 (inactive)	0.246 (inactive)	1.09 (inactive)	0.399 (inactive)	-1.12 (inactive)	-1.64	-0.0374	1.61 (inactive)	0.79	-1.98	-3.19 (inactive)	-0.305 (inactive)	-0.0592 (inactive)
C=CCOC(=O)[C@H]1[C@@H]2C(=O)O[C@@H](c3ccccc3)[C@@H](c3ccccc3)N2[C@@H](c2ccc(OCCOC(=O)[C@@H]3C[C@@H]4C(=O)N[C@@H](Cc5ccccc5)C(=O)N4[C@@H]3c3ccc(O)cc3)cc2)[C@]12C(=O)Nc1ccccc12	-0.648	1.45 (inactive)	-0.292 (inactive)	-0.139 (inactive)	3.66 (inactive)	0.818 (inactive)	-0.631 (inactive)	-0.282 (inactive)	-0.309	0.144	0.819 (inactive)	0.743	-1.83	1.86 (inactive)	-0.287 (inactive)	-0.584 (inactive)
COc1ccc(C#Cc2ccc3c(c2)[C@]2(C(=O)N3)[C@H](c3ccc(OCCO)cc3)N3[C@H](c4ccccc4)[C@H](c4ccccc4)OC(=O)[C@H]3[C@@H]2C(=O)O)cc1	1.24	1.85 (inactive)	-0.103 (inactive)	-12.9 (active)	2.25 (inactive)	1.73 (inactive)	1.22 (inactive)	0.0805 (inactive)	0.149	0.158	-0.436 (inactive)	0.327	-1.31	-5.36 (inactive)	0.36 (inactive)	0.273 (inactive)
Cc1ccc(F)cc1S(=O)(=O)N[C@@H]1CCN(Cc2ccc3[nH]ccc3c2)C1	-1.14	-2.59 (inactive)	-0.946 (inactive)	-0.203 (inactive)	-0.189 (inactive)	-0.773 (inactive)	-1.37 (inactive)	-4.18 (inactive)	-0.73	-0.144	-0.0141 (inactive)	0.261	-1.3	-4.14 (inactive)	0.29 (inactive)	-0.075 (inactive)
COC(=O)c1ccc([C@H](NC(=O)c2ccccc2)[C@]2(C)C[C@H]2C2CCCCC2)cc1	0.38	1.28 (inactive)	0.713 (inactive)	-0.256 (inactive)	0.371 (inactive)	0.832 (inactive)	-1 (inactive)	-0.768 (inactive)	0.293	-0.127	-0.317 (inactive)	-0.199	-0.631	3.23 (inactive)	-0.198 (inactive)	-0.123 (inactive)
COc1cccc(C[C@H]2C[C@@H](CO[Si](C(C)C)(C(C)C)C(C)C)N3C(=O)[C@@]4(C(C)=O)O[C@@]23[C@@H]2C(=O)N(C)C(=O)[C@@H]24)c1	0.65	0.294 (inactive)	-0.494 (inactive)	0.0539 (inactive)	0.82 (inactive)	0.993 (inactive)	-0.493 (inactive)	-0.638 (inactive)	-0.334	0.0082	0.234 (inactive)	0.61	-1.75	-3.39 (inactive)	-0.365 (inactive)	-0.482 (inactive)
C[C@H]1C2[C@H](Cc3ccccc3)NC(=O)[C@]23C(=O)NCC(=O)N2CCC[C@H]2C(=O)NC/C=C\C/C=C/C3[C@@H]2O[C@]12C (some centres undefined)	0.825	-1.82 (inactive)	0.741 (inactive)	-0.173 (inactive)	-0.14 (inactive)	-0.939 (inactive)	1.02 (inactive)	0.741 (inactive)	1.05	-0.258	0.358 (inactive)	0.341	0.876	-2.22 (inactive)	0.353 (inactive)	0.133 (inactive)
COC(=O)C1=CC(CCCO)=CC(c2ccc(CN3CCCC3)cc2)N(Cc2sc3ccccc3c2Cl)C=C1C(=O)OC (centres undefined)	0.666	-2.54 (inactive)	0.691 (inactive)	-1.63 (inactive)	0.186 (inactive)	-1.62 (inactive)	0.735 (inactive)	1.29 (inactive)	0.85	-0.0084	4.74 (inactive)	0.916	-1.95	-1.23 (inactive)	-0.438 (inactive)	-0.402 (inactive)
C=CCC(OC(C)=O)[C@@H]1[C@@H](N(Cc2ccc(-c3cccc(C(F)(F)F)c3)o2)C(=O)c2cccc3ccccc23)c2cc(OCCCO)ccc2N1C(=O)c1ccc2ccccc2n1 (some centres undefined)	-0.892	-0.606 (inactive)	-0.864 (inactive)	0.995 (inactive)	-0.51 (inactive)	0.356 (inactive)	0.249 (inactive)	-0.195 (inactive)	-0.804	-0.227	-0.279 (inactive)	-0.0301	-2.15	-2.09 (inactive)	-0.131 (inactive)	0.228 (inactive)

— PubChem BioAssay
